# Measured values as given in PubChem BioAssay AID588651 (The Scripps Research Institute Molecular Screening Center, 2011).
# Active and inactive are the calls of the source. Cut-off read from the data, not from the text of the source: active = inhibition above about 65%; inactive = the rest.
# Test system: Fam108b
# Assay: Fam108b inhibition by ABPP, late-stage follow-up, biochemical, gel-based ABPP, recombinant soluble Fam108b, HTS hits, complex proteome (AID 588651);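 note: Fam108b spiked into mouse brain membrane proteome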
# Conditions: FP-rhodamine labeling in proteome, at 20 µM, active compounds read high
row,SMILES,inhibition
1,Cc1ccnc(N=Cc2nc(-c3ccccc3Br)oc2O)c1,7% (inactive)
2,Cc1ccc2nc(CSc3nc(C)ccc3C#N)[nH]c2c1,50% (inactive)
3,Cc1ccc(C)c(-n2c3nc(=O)[nH]c(=O)c-3cc3cc([N+](=O)[O-])ccc32)c1,0% (inactive)
4,Cc1ccc(S(=O)(=O)Nc2ccccc2C(=O)Nc2nc(-c3ccc(F)cc3)cs2)cc1,40% (inactive)
5,Cn1c2ccccc2c2cc(C=NNC(=O)c3cc(O)ccc3O)ccc21,80% (active)
6,Cc1cccc(N=Cc2nc(-c3ccccc3Br)oc2O)n1,10% (inactive)
7,Nc1cc2nsnc2cc1Br,0% (inactive)
8,Clc1ccccc1C(c1ccccc1)(c1ccccc1)n1ccnc1,0% (inactive)
9,CCc1ccc(S(=O)(=O)N=C2C=C(Sc3ncn[nH]3)C(=O)c3ccccc32)cc1,60% (inactive)
10,O=C(Nc1cccc(C(F)(F)F)c1)Nc1ccc(N2CCCC2)c(S(=O)(=O)Nc2ccccc2Cl)c1,98% (active)
11,CC1(C)CC(=O)C2=C(C1)c1c(ccc3ccccc13)NC2c1cc([N+](=O)[O-])cc([N+](=O)[O-])c1O (centres undefined),50% (inactive)
12,CCn1nc([N+](=O)[O-])c(C(C#N)c2nc3cc(C(F)(F)F)ccc3s2)c(Cl)c1=O (centres undefined),0% (inactive)
13,Cc1cc(NN=Cc2c(O)ccc3ccccc23)nc(-c2ccccc2O)n1,85% (active)
14,COc1cc2cc(C(=O)NN=Cc3ccccc3Cl)[nH]c2cc1OC,10% (inactive)
15,Oc1c(Cl)cc(Cl)c(Cl)c1Cc1c(O)c(Cl)cc(Cl)c1Cl,0% (inactive)
16,Cc1ccc(S(=O)(=O)/N=C2\C=C(Nc3cccc(C(=O)O)c3)C(=O)c3ccccc32)cc1,0% (inactive)
17,Oc1cccc2cc3cccc(O)c3c(O)c12,85% (active)

row,SMILES,inhibition
1,CN(C)S(=O)(=O)c1cccc(NC(=O)COC(=O)c2cc(-c3cccc(Br)c3)nc3ccccc23)c1,0% (inactive)
2,Oc1oc(-c2ccccc2Br)nc1C=Nc1ccccn1,90% (active)
3,O=c1oc(-c2ccccc2F)nc2scc(-c3ccccc3)c12,98% (active)
4,Cc1cc(C(C#N)c2ccc(Cl)cc2)c(Cl)cc1NC(=O)c1cc(I)cc(I)c1O (centres undefined),50% (inactive)
5,Oc1ccc(C=NNc2ccnc3cc(Cl)ccc23)c(O)c1O,20% (inactive)
6,CCN(c1ccccc1)S(=O)(=O)c1ccc(NC(=O)c2nc(S(C)(=O)=O)ncc2Cl)cc1,0% (inactive)
7,COc1ccc(S(=O)(=O)/N=C2\C=C(Nc3ccc(O)cc3)C(=O)c3ccccc32)cc1,25% (inactive)
8,CCN(CC)c1ccc(C2Nc3cccc4cccc(c34)N2)c(O)c1,10% (inactive)
9,O=C(Nc1ccc(F)cc1)Nc1ccc(N2CCCC2)c(S(=O)(=O)Nc2ccccc2Cl)c1,95% (active)
10,CCc1ccc(S(=O)(=O)/N=C2\C=C(Nc3cccc(C(=O)O)c3)C(=O)c3ccccc32)cc1,0% (inactive)
11,Cc1ccc(S(=O)(=O)N=C2C=C(Sc3ncn[nH]3)C(=O)c3ccccc32)cc1,90% (active)
12,CCCCCCCCCCCCCCCC[n+]1ccc(C=NO)cc1,0% (inactive)
13,COc1ccc(-c2csc3nc(-c4ccccc4OC)oc(=O)c23)cc1,80% (active)
14,CC1CCCCN1S(=O)(=O)c1ccc(C(=O)Nc2ccccc2-c2nc3ccccc3[nH]2)cc1 (centres undefined),50% (inactive)
15,O=c1oc(-c2ccccc2Cl)nc2ccsc12,95% (active)
16,O=C1NC(=S)/C(=C\c2ccc(-c3ccccc3Cl)o2)S1,0% (inactive)
17,CCOc1cc(/C=C2\C(=O)N(c3nc(-c4ccc(Br)cc4)cs3)N=C2c2ccccc2)ccc1O,70% (active)
